Screening results deposited in PubChem by National Center for Advancing Translational Sciences (NCATS).
An excerpt weighted towards active compounds, which were near 19% of everything screened.
TDP1 block = inhibitors of human tyrosyl-DNA phosphodiesterase TDP1 | Q9NUW8 | recombinant TDP1, AlphaScreen DNA substrate cleavage | Potency, µM (series often up to 130 µM), for inactives: at the top dose activity change, negative = inhibition, actives largely listed as inhibitors | 350,000 tested, 0.28% active | AID 485290; further: potency means the concentration at half of the fitted maximal effect; on the % scale 0 is the no-effect control and ±100 the full control effect; nearly all actives have a fitted effect of over 40% in size
Target sequence (Q9NUW8 whole entry, looked up): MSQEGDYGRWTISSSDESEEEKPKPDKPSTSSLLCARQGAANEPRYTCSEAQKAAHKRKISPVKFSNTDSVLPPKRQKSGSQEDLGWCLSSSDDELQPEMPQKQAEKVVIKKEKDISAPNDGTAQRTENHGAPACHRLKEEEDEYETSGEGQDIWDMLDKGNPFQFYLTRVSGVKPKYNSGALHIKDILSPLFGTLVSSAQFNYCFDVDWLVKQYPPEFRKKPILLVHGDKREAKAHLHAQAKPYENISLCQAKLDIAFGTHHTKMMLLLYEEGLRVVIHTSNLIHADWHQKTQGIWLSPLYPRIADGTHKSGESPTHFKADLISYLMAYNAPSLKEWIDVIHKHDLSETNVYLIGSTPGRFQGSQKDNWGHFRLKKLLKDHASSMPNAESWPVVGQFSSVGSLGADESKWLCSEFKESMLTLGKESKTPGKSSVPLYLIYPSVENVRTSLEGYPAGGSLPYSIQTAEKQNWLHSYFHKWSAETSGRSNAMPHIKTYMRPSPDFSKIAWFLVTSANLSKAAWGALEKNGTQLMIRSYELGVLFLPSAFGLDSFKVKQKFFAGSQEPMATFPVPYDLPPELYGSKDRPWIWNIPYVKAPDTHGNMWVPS
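AlphaScreen read-out: signal falls as enzyme removes the 3' tyrosine-FITC from a 5'-biotinylated DNA oligo (15 nM, 5 min, RT). Enzyme was E. coli-made recombinant Tdp1 at 1 nM, exposed to compound for 15 min beforehand; beads 10 ug/ml, 10 min.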
DT40 TDP1 CPT = DT40-hTDP1 cell growth loss with CPT; chicken DT40 Tdp1-/-;hTDP1 cells + 20 nM CPT, ATP luminescence, 48 h; Potency, µM (series often up to 46.2 µM), inactives show top-dose activity change, negative = growth inhibition, actives largely listed as inhibitors; 420,000 tested, 12% active; AID 686979; further: potency means the concentration at half of the fitted maximal effect; on the % scale 0 is the no-effect control and ±100 the full control effect; nearly all actives have a fitted effect of over 55% in size
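Chicken DT40 Tdp1-/- cells complemented with human TDP1, 400 cells/well, exposed to compounds plus 20 nM camptothecin for at least 48 h at 37 C; viability read as ATP content by CellTiter-Glo luminescence.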
IL-1B inflam inh = inhibitors of inflammasome signaling (IL-1 beta secretion); THP-1 LPS/ATP IL-1B secretion, AlphaLISA, 16 h; hits give low values; activity change, % at 57.5 µM; 360,000 tested, 4.7% active; in the data active means activity change below about -50%; inconclusive means mostly about -30% to -49%; further: on the % scale 0 is the no-effect control and ±100 the full control effect
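Secreted IL-1B measured by AlphaLISA bead assay after 16 h compound exposure of THP-1 cells; compounds (final up to 57.5 uM) added 1 h before LPS (250 ng/mL) and ATP (1.25 mM) stimulation; lower signal means less secretion.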
TDP1 cell noCPT = qHTS for Inhibitors of human tyrosyl-DNA phosphodiesterase 1 (TDP1): qHTS in cells in absence of CPT. DT40 Tdp1-/- hTDP1 cells, no CPT, ATP luminescence, 48 h. Potency, µM (doses to about 46.2 µM), for the others: top-dose activity change, negative = growth inhibition, actives largely listed as inhibitors. 420,000 tested, 15% active; further: potency means the concentration at half of the fitted maximal effect; on the % scale 0 is the no-effect control and ±100 the full control effect; nearly all actives have a fitted effect of over 55% in size
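Readout: luminescence from CellTiter-Glo after 30 min in the dark at RT. Cells: DT40 Tdp1-/- with stable hTDP1, 400/well. Exposure: compounds alone, ≥48 hr, 37 °C.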
TGFb inhibitor = blocks TGF-b signaling; AID 588855; HepG2 CAGA-GFP TGF-b/SMAD3 reporter, GFP fluorescence, 18 h; TGF-beta stimulated, 500 pg/mL final; 410,000 tested, 1.2% active; Potency, µM (top dose mostly 46.1 µM), for inactives: at the top dose activity, negative = inhibition, usual class: inhibitors; further: potency means the concentration at half of the fitted maximal effect; on the % scale 0 is the no-effect control and ±100 the full control effect; nearly all actives have a fitted effect of over 65% in size
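HEPG2 CAGA-GFP, 1000 cells/well; 2 h settle, 37 C; cpd via pin tool; TGF-b 500 pg/mL final; 18 h, 37 C; GFP imaging ex488/em500-530; %Activity normalised to -TGF-b and +DMSO controls; CRC fit, curve class.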
HepG2 viability = HepG2 cytotoxicity, counter-screen for TGF-b inhibitors; HepG2 CAGA-GFP viability, ATP luminescence, 18 h; Potency, µM (highest dose often 46.1 µM), without a hit: at the top dose activity change, negative = cytotoxicity, actives largely listed as cytotoxic; 410,000 tested, 0.76% active; AID 588856; further: potency means the concentration at half of the fitted maximal effect
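HepG2 CAGA-GFP cells (1000/well, DMEM with 1% FBS) received compound, then TGF-beta at 500 pg/mL final, and were incubated 18 hours at 37 degrees C. Viability was read by CellTiter-Glo luminescence. Media-only wells were set as complete cell-killing and DMSO as no toxicity.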
Numbers without * were called inactive; ! = not confirmed by another sample; [ ] = another dose, or the depositor's remark. Unless noted, the call rests on the fitted dose curve; in most records, active means well fitted curve in the direction sought with a large enough effect; inconclusive means small, poorly fitted or top-dose-only effect, or another doubt; inactive means no such curve, though single readings can be large; an effect the other way counts as inactive or inconclusive.

Results for CC(=O)N1CCSc2ccc(S(=O)(=O)Nc3ccccc3C)cc21 ?
TDP1 block: 6%; DT40 TDP1 CPT: inconclusive; IL-1B inflam inh: -57*; TDP1 cell noCPT: -45%; TGFb inhibitor: -20%; HepG2 viability: -9%

How did COC(=O)C/C=C/C(C)C(OCc1cccc(-c2ccccc2)c1)C1CCCCC1 (stereo not drawn) do in these assays?
TDP1 block: -6%[21 µM]

Results for CC1=C(C(=O)OC2CCCCC2)C(c2cccnc2)n2nnnc2N1 (stereo not drawn) ?
TDP1 block: -5%; DT40 TDP1 CPT: 8.2µM*; IL-1B inflam inh: -10; TDP1 cell noCPT: 12µM*; TGFb inhibitor: inconclusive; HepG2 viability: -33%

How did Cc1ccc(-n2cccn2)c(CN2CCCC(C(=O)c3sccc3C)C2)c1 (stereo not drawn) do in these assays?
TDP1 block: 5%; DT40 TDP1 CPT: 23µM*; IL-1B inflam inh: -95*; TDP1 cell noCPT: 23µM*; TGFb inhibitor: inconclusive; HepG2 viability: -21%

What do the screens show for `CC(C)(C)OC(=O)N1CCC(c2c(C(=O)N3CCN(c4ccccn4)CC3)cnn2-c2ccc(F)cc2F)CC1`?
TDP1 block: 1%; DT40 TDP1 CPT: inconclusive; TDP1 cell noCPT: inconclusive; TGFb inhibitor: inconclusive; HepG2 viability: -13%

What do the screens show for `O=C(NC1CCCCC1)N(c1ccccc1)c1nnc(-c2cccc([N+](=O)[O-])c2)s1`?
DT40 TDP1 CPT: 26µM*; IL-1B inflam inh: -6; TDP1 cell noCPT: 12µM*; TGFb inhibitor: 4%; HepG2 viability: -35%

How did COc1ccccc1N(CC(=O)NCCN1CCOCC1)S(=O)(=O)c1ccccc1 do in these assays?
DT40 TDP1 CPT: -3%; IL-1B inflam inh: 4; TDP1 cell noCPT: -2%; TGFb inhibitor: 2%; HepG2 viability: -9%

What do the screens show for `CCC(C)Sc1cc(-c2nc3ccc(Cl)cn3c2NC2CCCCC2)ccc1OC` (stereo not drawn)?
TDP1 block: 1%; DT40 TDP1 CPT: 16µM*; IL-1B inflam inh: -74*!; TDP1 cell noCPT: 15µM*; TGFb inhibitor: inconclusive; HepG2 viability: -11%

How did CCOC(=O)c1ccc(NC(=O)CN2C(=O)COc3ccc(Cl)cc32)cc1 do in these assays?
TDP1 block: 1%; DT40 TDP1 CPT: 13µM*; TDP1 cell noCPT: 16µM*; TGFb inhibitor: 0%; HepG2 viability: -10%

How did CNCc1cc(C)n(-c2cc(S(=O)(=O)N3CCOCC3)ccc2N2CCCC2)c1C do in these assays?
DT40 TDP1 CPT: inconclusive; IL-1B inflam inh: -10; TDP1 cell noCPT: inconclusive; TGFb inhibitor: 2%; HepG2 viability: -46%

How did COc1cccc(C(=O)C2CCCN(Cc3cccn3-c3ccccn3)C2)c1 (stereo not drawn) do in these assays?
DT40 TDP1 CPT: inconclusive; IL-1B inflam inh: inconclusive; TDP1 cell noCPT: 18µM*; TGFb inhibitor: 8%; HepG2 viability: -18%

How did CCn1c(SCC(=O)N2CCCc3ccccc32)nnc1-c1c[nH]c2ccccc12 do in these assays?
TDP1 block: 4%; DT40 TDP1 CPT: inconclusive; IL-1B inflam inh: -9; TDP1 cell noCPT: inconclusive; TGFb inhibitor: inconclusive; HepG2 viability: -27%

Results for CC(C(=O)O)c1ccc2c(c1)Cc1cccnc1O2 (stereo not drawn) ?
DT40 TDP1 CPT: -9%; TDP1 cell noCPT: inconclusive

Results for Cc1ccc(C)c(NC(=O)CN2C(=O)CCc3ccccc32)c1 ?
TDP1 block: -3%; DT40 TDP1 CPT: -6%; TDP1 cell noCPT: 0%; TGFb inhibitor: 1%; HepG2 viability: -9%
